In ChEMBL document CHEMBL3988442, “University of Dundee, Small-Polar-MMV Screening Library” (2021):
For some of these results: Entries with a potency or affinity are not part of this list.

How the values were obtained:
Set-up in all cases: scale not given: direction of the effect not stated beside the values
[1] = target: Protein translocase subunit SecA (Escherichia coli (strain K12)) (UniProt P10408); assay: Assay to Identify E. coli SecA ATPase Inhibitors; format: functional; settings: 30 µM
[2] = target: T1, Ubiquitin-activating enzyme e1, putative (Leishmania donovani (strain BPK282A1)) (UniProt E9BSI1); assay: Leishmania donovani Ubiquitin Activating Enzyme (LdE1); format: functional; settings: 30 µM
T1 sequence (whole entry): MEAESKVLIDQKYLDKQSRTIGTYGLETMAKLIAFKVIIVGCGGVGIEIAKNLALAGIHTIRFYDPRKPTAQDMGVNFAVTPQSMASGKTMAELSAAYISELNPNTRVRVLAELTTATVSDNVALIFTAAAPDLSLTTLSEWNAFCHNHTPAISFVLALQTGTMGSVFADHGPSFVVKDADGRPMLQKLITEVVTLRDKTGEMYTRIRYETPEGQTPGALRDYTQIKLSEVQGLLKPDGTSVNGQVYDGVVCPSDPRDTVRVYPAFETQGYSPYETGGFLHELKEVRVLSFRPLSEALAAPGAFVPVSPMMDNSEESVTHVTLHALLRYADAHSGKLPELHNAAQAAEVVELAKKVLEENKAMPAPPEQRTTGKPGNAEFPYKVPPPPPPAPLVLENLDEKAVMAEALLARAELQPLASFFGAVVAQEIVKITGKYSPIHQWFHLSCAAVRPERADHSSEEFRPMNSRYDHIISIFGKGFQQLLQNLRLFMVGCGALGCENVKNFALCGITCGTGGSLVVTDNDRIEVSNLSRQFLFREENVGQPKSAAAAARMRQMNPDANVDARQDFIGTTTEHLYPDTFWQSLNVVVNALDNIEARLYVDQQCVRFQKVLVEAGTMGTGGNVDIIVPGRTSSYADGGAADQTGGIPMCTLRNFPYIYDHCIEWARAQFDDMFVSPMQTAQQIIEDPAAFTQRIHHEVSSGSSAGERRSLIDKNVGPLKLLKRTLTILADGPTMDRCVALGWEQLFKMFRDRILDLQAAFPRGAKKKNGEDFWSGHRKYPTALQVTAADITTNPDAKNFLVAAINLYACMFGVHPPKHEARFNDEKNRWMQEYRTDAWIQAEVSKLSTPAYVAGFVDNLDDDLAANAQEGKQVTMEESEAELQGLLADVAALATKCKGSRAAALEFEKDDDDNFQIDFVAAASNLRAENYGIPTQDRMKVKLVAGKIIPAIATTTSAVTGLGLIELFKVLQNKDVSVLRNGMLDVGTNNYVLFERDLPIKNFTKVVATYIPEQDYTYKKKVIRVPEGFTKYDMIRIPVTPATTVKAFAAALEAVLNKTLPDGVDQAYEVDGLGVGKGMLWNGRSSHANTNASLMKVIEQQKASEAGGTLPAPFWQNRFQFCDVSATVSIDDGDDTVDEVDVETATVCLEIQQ

[3] = target: AMP-activated protein kinase, AMPK (Homo sapiens) (UniProt P54646+O43741+P54619+Q9UGJ0+Q9Y478+Q13131+Q9UGI9); assay: AMP-dependent Kinase enzyme assay. An in vitro enzyme assay that detects ADP turnover that is directly proportional to AMPK activity. This uses naive AMPK that is activated during the assay with MK-8722; format: functional; settings: 30 µM
[4] = target: Sialic acid-binding Ig-like lectin 9 (Homo sapiens) (UniProt Q9Y336); assay: Hs-Siglec9 ALPHAscreen SOP 20170721; settings: 10 µM
Trypanosoma cruzi = assay: Trypanosoma cruzi phosphomannomutase and mannose-1-phosphate guanylyltransferase assay; format: functional; settings: 10 µM
[5] = target: T2, Arginase-2, mitochondrial (Homo sapiens) (UniProt P78540); assay: in vitro enzyme assay to detect the production of urea directly proportional to the activity of Arginase II; format: functional; settings: 33.3 µM; further: in the data most compounds retested in dose-response had high values
T2 sequence (whole entry): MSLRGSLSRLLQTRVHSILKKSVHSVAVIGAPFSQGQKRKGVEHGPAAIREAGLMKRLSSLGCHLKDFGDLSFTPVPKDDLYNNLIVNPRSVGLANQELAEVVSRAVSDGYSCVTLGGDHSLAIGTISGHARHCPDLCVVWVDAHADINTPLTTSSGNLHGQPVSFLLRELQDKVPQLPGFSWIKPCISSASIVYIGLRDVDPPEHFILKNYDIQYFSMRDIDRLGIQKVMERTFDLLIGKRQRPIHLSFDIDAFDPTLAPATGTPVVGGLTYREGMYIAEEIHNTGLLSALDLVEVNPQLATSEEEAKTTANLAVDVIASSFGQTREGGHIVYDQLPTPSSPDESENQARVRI

[6] = target: T3, Proteasome subunit beta (Trypanosoma cruzi) (UniProt O96673); assay: Trypanosoma cruzi proteasome chymotrypsin-like activity (TcProtChymo) assay.; further: in the data most compounds retested in dose-response had high values; format: functional; settings: 9.37 µM
T3 sequence (whole entry): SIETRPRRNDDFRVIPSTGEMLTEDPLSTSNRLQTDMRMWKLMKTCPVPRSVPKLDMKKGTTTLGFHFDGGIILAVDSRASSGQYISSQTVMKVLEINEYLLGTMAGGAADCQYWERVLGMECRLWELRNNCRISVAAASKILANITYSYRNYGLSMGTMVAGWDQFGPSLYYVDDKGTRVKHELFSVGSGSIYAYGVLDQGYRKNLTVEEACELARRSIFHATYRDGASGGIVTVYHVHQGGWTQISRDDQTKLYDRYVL

Homo sapiens = organism: Homo sapiens; assay: To identify inhibition of the IFN signalling (Jak-Stat) pathway via expression of an eGFP reporter gene under the control of an IFN-stimulated response element (ISRE) containing MxA promoter.; format: functional; settings: 30 µM
[7] = target: T4, Tyrosyl-tRNA synthetase, putative (Trypanosoma cruzi (strain CL Brener)) (UniProt Q4DSP6); assay: Trypanosoma cruzi tyrosyl tRNA synthetase (TcYRS) _High Tyrosine SOP; format: functional; settings: 30 µM; further: in the data most compounds retested in dose-response had high values
T4 sequence (whole entry): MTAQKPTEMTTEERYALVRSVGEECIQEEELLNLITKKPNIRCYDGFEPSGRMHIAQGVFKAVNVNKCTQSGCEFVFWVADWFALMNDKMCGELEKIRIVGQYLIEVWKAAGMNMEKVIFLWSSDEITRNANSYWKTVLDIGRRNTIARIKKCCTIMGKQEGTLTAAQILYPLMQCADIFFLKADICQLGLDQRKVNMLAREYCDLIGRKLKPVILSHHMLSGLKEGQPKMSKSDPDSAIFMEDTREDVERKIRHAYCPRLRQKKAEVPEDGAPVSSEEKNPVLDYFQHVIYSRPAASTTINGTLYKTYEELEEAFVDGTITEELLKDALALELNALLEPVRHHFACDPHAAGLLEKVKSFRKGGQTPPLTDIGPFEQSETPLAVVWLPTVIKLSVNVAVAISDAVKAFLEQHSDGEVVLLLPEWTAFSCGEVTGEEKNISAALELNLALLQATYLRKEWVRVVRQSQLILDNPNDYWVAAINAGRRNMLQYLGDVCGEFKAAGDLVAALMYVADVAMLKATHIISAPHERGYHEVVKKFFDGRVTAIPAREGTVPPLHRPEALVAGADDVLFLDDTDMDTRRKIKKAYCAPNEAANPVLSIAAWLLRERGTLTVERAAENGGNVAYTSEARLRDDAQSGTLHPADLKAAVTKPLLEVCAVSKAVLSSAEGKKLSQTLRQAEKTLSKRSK

[8] = target: T4, Tyrosyl-tRNA synthetase, putative (Trypanosoma cruzi (strain CL Brener)); assay: Trypanosoma cruzi tyrosyl tRNA synthetase (TcYRS) SOP; format: functional; settings: 30 µM
[9] = target: Chromo domain-containing protein 1 (Saccharomyces cerevisiae (strain ATCC 204508 / S288c) (Baker's yeast)) (UniProt P32657); assay: ScCHD-1 Enzyme Inhibition Assay; format: functional; settings: 30 µM; further: in the data most compounds retested in dose-response had high values
Chain of Chromo domain-containing protein 1 (Saccharomyces cerevisiae (strain ATCC 204508 / S288c) (Baker's yeast)) (P32657 whole entry, the tested form may be a part): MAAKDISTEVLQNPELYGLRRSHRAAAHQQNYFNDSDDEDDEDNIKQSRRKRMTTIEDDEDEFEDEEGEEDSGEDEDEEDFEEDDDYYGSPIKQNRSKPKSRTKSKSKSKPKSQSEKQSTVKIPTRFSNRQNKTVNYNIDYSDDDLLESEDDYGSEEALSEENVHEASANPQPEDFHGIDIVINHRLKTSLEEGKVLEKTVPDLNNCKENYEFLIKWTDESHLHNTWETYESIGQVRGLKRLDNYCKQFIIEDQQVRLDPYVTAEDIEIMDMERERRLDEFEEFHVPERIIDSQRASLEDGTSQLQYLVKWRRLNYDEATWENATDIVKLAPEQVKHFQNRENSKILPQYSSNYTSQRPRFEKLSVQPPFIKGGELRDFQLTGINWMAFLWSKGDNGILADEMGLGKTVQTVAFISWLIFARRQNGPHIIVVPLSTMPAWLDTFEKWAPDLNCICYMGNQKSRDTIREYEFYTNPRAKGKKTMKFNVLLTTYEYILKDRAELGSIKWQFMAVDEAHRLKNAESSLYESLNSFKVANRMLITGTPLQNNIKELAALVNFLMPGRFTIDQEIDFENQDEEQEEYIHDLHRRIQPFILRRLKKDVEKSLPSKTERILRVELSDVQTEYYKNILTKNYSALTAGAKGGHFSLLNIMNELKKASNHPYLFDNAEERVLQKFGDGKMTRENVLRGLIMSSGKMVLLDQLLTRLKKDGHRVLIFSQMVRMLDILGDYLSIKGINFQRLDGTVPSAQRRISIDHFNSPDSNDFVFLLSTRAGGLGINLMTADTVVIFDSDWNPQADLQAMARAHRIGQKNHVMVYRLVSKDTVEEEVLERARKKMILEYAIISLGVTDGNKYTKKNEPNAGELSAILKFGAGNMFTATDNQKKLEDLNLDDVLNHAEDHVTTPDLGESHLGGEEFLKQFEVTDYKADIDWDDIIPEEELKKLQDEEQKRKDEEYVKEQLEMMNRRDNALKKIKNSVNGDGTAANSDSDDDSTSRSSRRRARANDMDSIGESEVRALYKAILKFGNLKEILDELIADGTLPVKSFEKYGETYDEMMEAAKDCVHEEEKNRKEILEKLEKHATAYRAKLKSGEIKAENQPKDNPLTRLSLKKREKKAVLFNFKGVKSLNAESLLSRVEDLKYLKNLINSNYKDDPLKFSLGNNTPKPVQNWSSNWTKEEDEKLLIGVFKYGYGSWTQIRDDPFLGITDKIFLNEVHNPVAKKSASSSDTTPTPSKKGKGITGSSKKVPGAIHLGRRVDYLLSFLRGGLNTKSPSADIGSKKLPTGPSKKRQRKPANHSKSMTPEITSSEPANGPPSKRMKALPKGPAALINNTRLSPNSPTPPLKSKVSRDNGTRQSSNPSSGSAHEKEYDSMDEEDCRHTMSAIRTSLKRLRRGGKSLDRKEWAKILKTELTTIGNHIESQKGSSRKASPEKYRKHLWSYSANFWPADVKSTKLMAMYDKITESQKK

Chain of Protein translocase subunit SecA (Escherichia coli (strain K12)) (P10408 whole entry): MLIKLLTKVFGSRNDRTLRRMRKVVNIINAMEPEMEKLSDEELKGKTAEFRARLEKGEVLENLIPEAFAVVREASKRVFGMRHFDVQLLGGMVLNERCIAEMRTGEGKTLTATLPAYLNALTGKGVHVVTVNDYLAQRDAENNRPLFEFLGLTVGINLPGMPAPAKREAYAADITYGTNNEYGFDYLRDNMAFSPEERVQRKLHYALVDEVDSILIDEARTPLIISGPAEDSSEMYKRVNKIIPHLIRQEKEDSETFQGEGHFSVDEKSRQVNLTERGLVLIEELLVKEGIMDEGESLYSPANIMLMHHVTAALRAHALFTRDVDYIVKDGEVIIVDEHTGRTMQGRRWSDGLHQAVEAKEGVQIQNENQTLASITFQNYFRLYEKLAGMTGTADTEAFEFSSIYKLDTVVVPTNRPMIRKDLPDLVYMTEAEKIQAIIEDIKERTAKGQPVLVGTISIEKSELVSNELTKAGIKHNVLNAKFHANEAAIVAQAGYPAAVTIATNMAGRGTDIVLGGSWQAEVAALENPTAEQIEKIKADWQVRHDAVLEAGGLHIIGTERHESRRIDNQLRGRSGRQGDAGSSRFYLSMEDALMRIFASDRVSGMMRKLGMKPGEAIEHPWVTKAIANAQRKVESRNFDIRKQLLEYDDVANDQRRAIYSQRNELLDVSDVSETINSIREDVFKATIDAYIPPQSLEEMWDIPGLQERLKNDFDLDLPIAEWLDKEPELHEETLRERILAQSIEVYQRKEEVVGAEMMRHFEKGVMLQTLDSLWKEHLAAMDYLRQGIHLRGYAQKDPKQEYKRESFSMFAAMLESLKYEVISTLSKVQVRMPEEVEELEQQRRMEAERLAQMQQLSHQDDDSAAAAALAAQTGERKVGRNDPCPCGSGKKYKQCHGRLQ
Chain of Sialic acid-binding Ig-like lectin 9 (Homo sapiens) (Q9Y336 whole entry): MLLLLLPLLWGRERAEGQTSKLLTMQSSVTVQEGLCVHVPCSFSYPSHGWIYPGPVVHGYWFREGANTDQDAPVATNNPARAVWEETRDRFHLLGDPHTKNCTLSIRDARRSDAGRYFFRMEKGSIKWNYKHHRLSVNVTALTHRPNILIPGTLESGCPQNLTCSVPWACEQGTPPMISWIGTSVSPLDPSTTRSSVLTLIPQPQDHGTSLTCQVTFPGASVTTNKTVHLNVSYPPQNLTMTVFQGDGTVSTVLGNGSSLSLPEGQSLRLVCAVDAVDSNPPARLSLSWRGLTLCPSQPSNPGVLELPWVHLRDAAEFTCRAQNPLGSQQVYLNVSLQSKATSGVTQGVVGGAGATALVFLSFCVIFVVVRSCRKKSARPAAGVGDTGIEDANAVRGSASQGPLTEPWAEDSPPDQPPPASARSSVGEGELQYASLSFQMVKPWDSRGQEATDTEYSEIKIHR

Row | SMILES | Percent Effect [1] | Percent Effect [2] | Percent Effect [3] | Percent Effect [4] | Percent Effect (Trypanosoma cruzi) | Percent Effect [5] | Percent Effect [6] | Percent Effect (Homo sapiens) | Percent Effect [7] | Percent Effect [8] | Percent Effect [9]
1 | CNc1cncc(C2CCCN2C(=O)c2ccc3oc(=O)n(C)c3c2)n1 (stereo not drawn) | -2.39% | 14.9% | 8.4% | -7.77% | 3.36% | 0.696% | 9.36% | -8.91% | 5.38% | 3.9% | -16.2%
2 | Cc1cnccc1N1CCCN(C(=O)CCCc2cn[nH]c2)CC1 | -2.89% | 11% | -5.34% | 18.3% | 3.92% | -1.36% | -1.06% | 4.4% | 1.07% | 7.5% | -3.49%
3 | Cc1nc(C)n(C2CCCN(C(=O)c3cc4ccccc4n3C)C2)n1 (stereo not drawn) | -3.87% | 7.79% | -8.41% | 1.64% | 5.78% | 0.632% | 6.71% | 17.1% | 7.62% | 9.41% | -16.3%
4 | CCC(C)c1noc(C2CCN(C(=O)c3cccs3)CC2)n1 (stereo not drawn) | -0.878% | 7.79% | 1.18% | 3.86% | -2.65% | -2.76% | 13.8% | 23.9% | 4.3% | 11.1% | -1.15%
5 | O=C(c1cccc(Cl)c1)N1CC[C@H]2[C@H]1CCN2CC1CCOCC1 | -2.38% | 0% | 10.3% | 0.0847% | 0.197% | 1.17% | 9.78% | -5.51% | 4.25% | 3.85% | -5.25%
6 | Cc1noc(C2CCC3(CCN(C(=O)c4c(C)noc4C)CC3)O2)n1 (stereo not drawn) | -6.54% | 2.7% | -4.63% | 17.5% | 7.53% | -6.2% | 0.0858% | 5.82% | -4.3% | 11.1% | -1.92%
7 | Cn1cc(CN2C[C@@H]3COC[C@@H](C(=O)N4CCCCO4)[C@@H]3C2)cn1 | -2.29% | 2.67% | 9.23% | 1.72% | 0.787% | 3.03% | 8.19% | 3.52% | 7.45% | 8.97% | 1.85%
8 | Cc1cc(-c2nnn(CCNS(C)(=O)=O)n2)ccc1F | -6.86% | 5.48% | 0.593% | 2.92% | 3.17% | 0.399% | 4.71% | 17.4% | 9.38% | 18.5% | -2.42%
